# According to the supplement of paper PMC9446081:
# ± gives the standard deviation of the averaged measurements.
# Experiments:
# Test in all cases: relative enzymatic activity vs untreated control (fraction); higher = less inhibition
# Conditions in all cases: 100 µM; incubation time: 2 h at 37 C
# [1] = test system: DNA gyrase
# Procedure: (§1)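 In vitro enzymatic inhibition assays (ProFoldin kits) for 12 purified essential E. coli enzymes or complexes, each treated with 218 active antibacterial compounds at 100 µM for 2 h at 37°C. Read-outs were fluorescence or absorbance (phosphate detection, dye binding), converted to activity via standard curves and expressed relative to untreated DMSO controls.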
# [2] = target: DNA helicase (UniProt P0ACB1)
# Procedure: as §1
# [3] = target: DNA ligase (UniProt B1XA82)
# Procedure: as §1
# [4] = target: DNA polymerase (UniProt P10443)
# Procedure: as §1
# [5] = target: DNA primase (UniProt P0ABS7)
# Procedure: as §1
# [6] = target: GlmU (UniProt A7ZTU1)
# Procedure: as §1
# [7] = target: Guanlyate kinase (UniProt Q0TBG1)
# Procedure: as §1
# [8] = target: MurA (UniProt Q3YX52)
# Procedure: as §1
# [9] = target: T1, MurD (UniProt P14900)
# T1 sequence (whole entry): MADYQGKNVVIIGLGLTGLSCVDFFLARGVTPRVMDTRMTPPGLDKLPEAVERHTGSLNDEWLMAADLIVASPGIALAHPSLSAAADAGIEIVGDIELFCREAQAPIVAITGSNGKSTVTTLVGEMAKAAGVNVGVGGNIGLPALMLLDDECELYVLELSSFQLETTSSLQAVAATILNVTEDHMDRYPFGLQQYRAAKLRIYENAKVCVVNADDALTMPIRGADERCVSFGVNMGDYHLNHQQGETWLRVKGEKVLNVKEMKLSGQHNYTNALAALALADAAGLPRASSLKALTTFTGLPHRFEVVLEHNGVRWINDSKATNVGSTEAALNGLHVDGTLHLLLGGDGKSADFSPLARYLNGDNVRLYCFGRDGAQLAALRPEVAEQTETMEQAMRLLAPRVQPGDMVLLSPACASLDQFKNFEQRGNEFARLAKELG
# Procedure: as §1
# [10] = target: T2, MurF (UniProt P11880)
# T2 sequence (whole entry): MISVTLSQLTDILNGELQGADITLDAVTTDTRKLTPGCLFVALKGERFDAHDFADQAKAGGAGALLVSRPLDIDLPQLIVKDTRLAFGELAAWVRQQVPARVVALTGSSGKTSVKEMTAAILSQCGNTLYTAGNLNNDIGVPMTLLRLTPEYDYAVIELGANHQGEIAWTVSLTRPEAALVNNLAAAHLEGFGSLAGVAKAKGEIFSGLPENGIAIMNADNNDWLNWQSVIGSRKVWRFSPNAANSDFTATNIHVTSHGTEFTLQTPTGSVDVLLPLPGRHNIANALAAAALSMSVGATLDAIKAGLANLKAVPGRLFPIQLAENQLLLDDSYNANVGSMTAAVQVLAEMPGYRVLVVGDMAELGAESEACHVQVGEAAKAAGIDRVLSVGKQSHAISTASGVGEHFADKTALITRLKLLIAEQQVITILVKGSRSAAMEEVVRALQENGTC
# Procedure: as §1
# [11] = test system: RNA polymerase
# Procedure: as §1
# [12] = target: MurC (UniProt C4ZRI6)
# Procedure: as §1
# Chain of DNA primase (P0ABS7 whole entry): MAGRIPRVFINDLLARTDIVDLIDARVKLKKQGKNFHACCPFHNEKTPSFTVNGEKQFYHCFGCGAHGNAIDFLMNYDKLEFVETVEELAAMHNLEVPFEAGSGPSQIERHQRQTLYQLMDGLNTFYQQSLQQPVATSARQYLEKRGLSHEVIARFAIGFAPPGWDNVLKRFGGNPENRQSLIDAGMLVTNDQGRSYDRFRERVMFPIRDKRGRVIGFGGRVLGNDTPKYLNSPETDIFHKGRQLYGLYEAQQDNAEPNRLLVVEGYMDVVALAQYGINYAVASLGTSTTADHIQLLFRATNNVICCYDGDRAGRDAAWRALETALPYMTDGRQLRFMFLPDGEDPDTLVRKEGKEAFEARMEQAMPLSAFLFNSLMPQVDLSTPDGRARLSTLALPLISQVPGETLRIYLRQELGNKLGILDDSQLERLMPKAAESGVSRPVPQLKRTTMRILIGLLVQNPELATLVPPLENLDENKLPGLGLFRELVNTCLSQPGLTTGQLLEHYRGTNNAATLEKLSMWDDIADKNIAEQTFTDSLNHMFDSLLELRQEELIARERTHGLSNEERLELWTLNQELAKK
# Chain of GlmU (A7ZTU1 whole entry, looked up): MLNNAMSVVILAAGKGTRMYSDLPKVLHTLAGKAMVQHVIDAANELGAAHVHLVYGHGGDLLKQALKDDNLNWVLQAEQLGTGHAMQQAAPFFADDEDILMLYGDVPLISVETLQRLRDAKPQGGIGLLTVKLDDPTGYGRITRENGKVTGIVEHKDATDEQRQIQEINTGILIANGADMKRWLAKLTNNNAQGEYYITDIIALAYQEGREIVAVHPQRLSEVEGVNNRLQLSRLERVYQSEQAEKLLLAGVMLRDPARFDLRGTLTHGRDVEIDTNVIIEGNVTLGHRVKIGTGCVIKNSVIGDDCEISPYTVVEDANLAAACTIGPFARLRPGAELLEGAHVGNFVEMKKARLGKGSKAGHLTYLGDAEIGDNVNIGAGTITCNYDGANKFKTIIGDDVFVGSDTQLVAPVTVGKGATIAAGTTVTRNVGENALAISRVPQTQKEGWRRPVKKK
# Chain of DNA polymerase (P10443 whole entry): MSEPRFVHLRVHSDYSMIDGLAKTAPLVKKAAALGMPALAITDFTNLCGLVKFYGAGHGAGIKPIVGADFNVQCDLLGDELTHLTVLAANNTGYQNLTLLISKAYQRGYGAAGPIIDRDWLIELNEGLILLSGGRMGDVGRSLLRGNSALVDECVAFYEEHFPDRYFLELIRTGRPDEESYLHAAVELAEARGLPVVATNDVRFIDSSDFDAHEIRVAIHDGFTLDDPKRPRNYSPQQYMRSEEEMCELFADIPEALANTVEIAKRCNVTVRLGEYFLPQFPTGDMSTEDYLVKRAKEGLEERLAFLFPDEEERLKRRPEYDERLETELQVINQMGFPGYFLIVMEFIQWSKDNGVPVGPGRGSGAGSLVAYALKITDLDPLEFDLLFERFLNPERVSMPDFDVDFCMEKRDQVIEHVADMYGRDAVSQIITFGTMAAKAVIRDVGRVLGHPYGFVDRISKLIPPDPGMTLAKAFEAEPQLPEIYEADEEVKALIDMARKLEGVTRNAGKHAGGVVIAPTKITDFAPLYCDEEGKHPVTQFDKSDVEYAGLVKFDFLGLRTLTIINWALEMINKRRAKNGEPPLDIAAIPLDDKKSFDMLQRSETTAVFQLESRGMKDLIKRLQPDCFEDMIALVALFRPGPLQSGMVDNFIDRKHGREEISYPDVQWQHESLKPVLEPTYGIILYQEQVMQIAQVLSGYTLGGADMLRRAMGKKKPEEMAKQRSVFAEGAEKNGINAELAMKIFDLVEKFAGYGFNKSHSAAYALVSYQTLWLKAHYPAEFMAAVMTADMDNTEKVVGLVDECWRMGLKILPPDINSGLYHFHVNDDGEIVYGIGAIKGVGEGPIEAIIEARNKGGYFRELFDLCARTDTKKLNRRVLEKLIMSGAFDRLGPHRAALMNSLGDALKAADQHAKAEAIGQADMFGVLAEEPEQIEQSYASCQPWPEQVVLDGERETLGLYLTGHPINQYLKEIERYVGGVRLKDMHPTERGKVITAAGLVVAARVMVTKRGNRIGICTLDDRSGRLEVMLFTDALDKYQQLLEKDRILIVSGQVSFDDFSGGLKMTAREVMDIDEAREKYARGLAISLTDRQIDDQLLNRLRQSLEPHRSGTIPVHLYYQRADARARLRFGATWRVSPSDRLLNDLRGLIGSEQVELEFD
# Chain of DNA helicase (P0ACB1 whole entry): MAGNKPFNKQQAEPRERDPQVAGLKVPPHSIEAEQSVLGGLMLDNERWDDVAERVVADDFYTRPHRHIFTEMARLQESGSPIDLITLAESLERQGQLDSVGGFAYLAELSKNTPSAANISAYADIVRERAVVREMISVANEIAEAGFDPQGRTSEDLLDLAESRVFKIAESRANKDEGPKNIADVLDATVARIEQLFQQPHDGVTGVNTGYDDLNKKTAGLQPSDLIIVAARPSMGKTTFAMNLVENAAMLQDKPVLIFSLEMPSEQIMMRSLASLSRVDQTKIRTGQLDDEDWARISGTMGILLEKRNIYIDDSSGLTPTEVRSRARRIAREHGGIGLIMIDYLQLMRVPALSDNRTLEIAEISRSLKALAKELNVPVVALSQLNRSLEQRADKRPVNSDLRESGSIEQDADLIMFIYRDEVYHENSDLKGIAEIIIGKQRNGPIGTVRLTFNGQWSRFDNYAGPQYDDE
# Chain of DNA ligase (B1XA82 whole entry): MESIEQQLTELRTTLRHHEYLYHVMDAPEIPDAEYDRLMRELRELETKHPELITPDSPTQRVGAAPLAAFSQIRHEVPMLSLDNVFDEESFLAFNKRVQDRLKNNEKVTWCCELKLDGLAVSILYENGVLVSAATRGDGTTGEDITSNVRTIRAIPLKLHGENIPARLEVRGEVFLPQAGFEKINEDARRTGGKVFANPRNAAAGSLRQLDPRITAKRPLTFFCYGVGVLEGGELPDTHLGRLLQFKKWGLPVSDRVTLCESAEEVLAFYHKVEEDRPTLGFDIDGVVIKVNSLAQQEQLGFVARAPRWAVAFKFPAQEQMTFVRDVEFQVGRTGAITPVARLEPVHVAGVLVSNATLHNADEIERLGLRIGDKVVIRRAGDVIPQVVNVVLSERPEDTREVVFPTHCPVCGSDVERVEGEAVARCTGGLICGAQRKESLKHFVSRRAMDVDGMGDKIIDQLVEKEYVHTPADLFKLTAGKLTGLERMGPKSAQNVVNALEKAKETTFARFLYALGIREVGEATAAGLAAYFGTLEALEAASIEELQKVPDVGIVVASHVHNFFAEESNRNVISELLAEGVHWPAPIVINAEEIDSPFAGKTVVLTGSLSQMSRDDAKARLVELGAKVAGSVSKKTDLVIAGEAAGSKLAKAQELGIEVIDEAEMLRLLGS
# Chain of Guanlyate kinase (Q0TBG1 whole entry): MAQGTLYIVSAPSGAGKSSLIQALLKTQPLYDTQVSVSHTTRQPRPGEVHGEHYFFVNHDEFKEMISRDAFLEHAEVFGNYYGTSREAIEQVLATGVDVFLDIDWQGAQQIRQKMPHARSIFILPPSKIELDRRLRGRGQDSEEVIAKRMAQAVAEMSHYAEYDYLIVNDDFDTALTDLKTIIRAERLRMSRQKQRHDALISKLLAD
# Chain of MurA (Q3YX52 whole entry): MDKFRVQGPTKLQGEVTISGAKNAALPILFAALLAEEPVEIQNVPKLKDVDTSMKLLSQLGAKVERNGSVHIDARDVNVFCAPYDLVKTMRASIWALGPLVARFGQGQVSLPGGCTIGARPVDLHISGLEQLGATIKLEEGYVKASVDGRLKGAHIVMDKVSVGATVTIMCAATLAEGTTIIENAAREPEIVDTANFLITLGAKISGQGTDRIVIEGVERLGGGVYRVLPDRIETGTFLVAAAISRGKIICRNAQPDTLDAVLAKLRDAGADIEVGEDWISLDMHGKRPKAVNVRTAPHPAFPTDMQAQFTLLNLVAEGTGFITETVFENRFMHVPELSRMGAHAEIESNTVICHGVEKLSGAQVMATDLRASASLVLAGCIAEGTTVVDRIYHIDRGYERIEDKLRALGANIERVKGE
# Chain of MurC (C4ZRI6 whole entry, looked up): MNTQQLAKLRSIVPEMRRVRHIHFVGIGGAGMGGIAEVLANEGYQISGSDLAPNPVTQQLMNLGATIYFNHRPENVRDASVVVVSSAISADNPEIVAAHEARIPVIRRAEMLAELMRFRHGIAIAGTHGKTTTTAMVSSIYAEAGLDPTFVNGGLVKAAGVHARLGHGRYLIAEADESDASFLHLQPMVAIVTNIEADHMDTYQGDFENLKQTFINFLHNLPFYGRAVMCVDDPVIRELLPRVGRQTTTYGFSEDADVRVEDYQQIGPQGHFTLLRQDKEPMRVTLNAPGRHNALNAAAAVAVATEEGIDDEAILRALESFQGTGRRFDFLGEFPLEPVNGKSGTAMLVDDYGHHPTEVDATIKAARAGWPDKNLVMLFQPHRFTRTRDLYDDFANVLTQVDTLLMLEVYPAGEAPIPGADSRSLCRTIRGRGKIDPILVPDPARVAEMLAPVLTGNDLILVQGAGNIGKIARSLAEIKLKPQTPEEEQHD
SMILES,relative enzymatic activity [1],relative enzymatic activity [2],relative enzymatic activity [3],relative enzymatic activity [4],relative enzymatic activity [5],relative enzymatic activity [6],relative enzymatic activity [7],relative enzymatic activity [8],relative enzymatic activity [9],relative enzymatic activity [10],relative enzymatic activity [11],relative enzymatic activity [12]
N[C@@H]1CC[C@@H](c2ccc(Cl)c(Cl)c2)c2ccccc21,0.381 ± 0.18,0.0688 ± 0.0028,0.842 ± 0.083,0.507 ± 0.72,0.749 ± 0.027,0.646 ± 0.059,0.924 ± 0.13,0.622 ± 0.57,0.378 ± 0.23,1.02 ± 0.22,0.905 ± 0.019,–
CCCCCCCCCCCCCCCC[N+](C)(C)C,0.633 ± 0.67,0.0316 ± 0.02,0.457 ± 0.13,0.0628 ± 0.012,0.384 ± 0.054,0.198 ± 0.0053,0.644 ± 0.077,0.0456 ± 0.013,0.173 ± 0.085,0.106 ± 0.034,0.223 ± 0.0051,–
CN(C)C1C(O)=C(C(N)=O)C(=O)C2(O)C(O)=C3C(=O)c4c(O)cccc4C(C)(O)C3C(O)C12.Cl (configuration not stated),0.0137 ± 0.019,0.171 ± 0.03,0.908 ± 0.21,0.4407 ± 0.0041,0.517 ± 0.0096,1.02 ± 0.013,0.521 ± 0.0059,0.0726 ± 0.028,0.635 ± 0.42,1.02 ± 0.25,0.177 ± 0.017,–
CCC(C)C1NC(=O)C(CCNCS(=O)(=O)[O-])NC(=O)C(NC(=O)C(CCNCS(=O)(=O)[O-])NC(=O)C(NC(=O)C(CCNCS(=O)(=O)[O-])NC(=O)CCCCC(C)C)C(C)O)CCNC(=O)C(C(C)O)NC(=O)C(CCNCS(=O)(=O)[O-])NC(=O)C(CCNCS(=O)(=O)[O-])NC(=O)C(C(C)CC)NC1=O.[Na+].[Na+].[Na+].[Na+].[Na+] (configuration not stated),1.1 ± 0.088,0.615 ± 0.27,1.08 ± 0.17,1.32 ± 0.34,0.766 ± 0.23,0.983 ± 0.022,1 ± 0.023,0.564 ± 0.14,0.591 ± 0.39,1.03 ± 0.3,0.919 ± 0.029,–
CO[C@@H]1[C@@H](OC(=O)c2ccc(C)[nH]2)[C@@H](O)[C@@H](Oc2ccc3c(c2C)OC(=O)[C@H](NC(=O)c2[nH]cc(CC(=O)Nc4cc5ccc(O[C@@H]6OC(C)(C)[C@H](OC)[C@@H](OC(=O)c7ccc(C)[nH]7)[C@H]6O)c(C)c5oc4=O)c2C)C3)CC1(C)C,0.165 ± 0.23,0.0977 ± 0.012,0.835 ± 0.013,0.759 ± 0.06,0.876 ± 0.11,0.892 ± 0.021,0.72 ± 0.087,1.09 ± 0.059,0.869 ± 0.57,1.26 ± 0.26,0.715 ± 0.093,–
O=C([O-])CCC(=O)OCC(NC(=O)C(Cl)Cl)C(O)c1ccc([N+](=O)[O-])cc1.[Na+] (configuration not stated),1.05 ± 0.13,0.463 ± 0.053,0.965 ± 0.047,1.27 ± 0.34,0.718 ± 0.2,1.02 ± 0.042,1.025 ± 0.0099,0.872 ± 0.038,0.578 ± 0.37,0.957 ± 0.19,0.838 ± 0.064,–
C=CC1=C(C(=O)O)N2C(=O)[C@@H](NC(=O)/C(=N\O)c3csc(N)n3)[C@H]2SC1,0.489 ± 0.086,0.523 ± 0.095,0.92 ± 0.15,1.13 ± 0.24,0.774 ± 0.038,0.988 ± 0.07,0.885 ± 0.068,0.212 ± 0.095,0.619 ± 0.42,0.981 ± 0.22,0.894 ± 0.077,–
CN(C)c1ccc(O)c2c1C[C@H]1C[C@H]3[C@H](N(C)C)C(=O)C(C(N)=O)=C(O)[C@@]3(O)C(=O)[C@H]1C2=O,0.655 ± 0.27,0.659 ± 0.38,0.8389 ± 0.0033,0.961 ± 0.2,0.669 ± 0.027,0.995 ± 0.035,0.701 ± 0.069,0.0752 ± 0.015,0.623 ± 0.42,0.96 ± 0.18,0.304 ± 0.052,–
O=C1C=CC(=O)N1,0.511 ± 0.14,0.616 ± 0.23,0.848 ± 0.071,1 ± 0.3,0.801 ± 0.014,0.973 ± 0.066,0.814 ± 0.18,0.171 ± 0.052,0.533 ± 0.5,0.951 ± 0.22,0.83 ± 0.2,–
CCCCCCCCCCCCCCCC[N+](C)(C)Cc1ccccc1.[Cl-],0.3954 ± 0.003,0.0157 ± 0.00047,0.183 ± 0.12,0.0334 ± 0.0085,0.27 ± 0.0085,0.115 ± 0.0013,0.0243 ± 0.0088,0.032 ± 0.0013,0.0872 ± 0.0094,0.156 ± 0.061,0.133 ± 0.018,–
COc1c(N2CCNC(C)C2)c(F)cc2c(=O)c(C(=O)O)cn(C3CC3)c12 (configuration not stated),0.0476 ± 0.067,0.48 ± 0.021,0.942 ± 0.14,1.09 ± 0.15,0.876 ± 0.017,0.989 ± 0.034,0.899 ± 0.084,0.804 ± 0.16,0.577 ± 0.36,0.942 ± 0.26,0.763 ± 0.0079,–
O=c1[nH]c(=O)n([C@H]2C[C@H](O)[C@@H](CO)O2)cc1F,0.574 ± 0.53,0.629 ± 0.23,0.789 ± 0.18,1.15 ± 0.27,0.8368 ± 0.0026,0.979 ± 0.066,0.927 ± 0.06,0.762 ± 0.13,0.584 ± 0.38,0.953 ± 0.23,0.7944 ± 0.0043,–
CCOC(=O)CCC(=O)O[C@H]1[C@H](O[C@@H]2[C@@H](C)[C@H](O[C@H]3C[C@@](C)(OC)[C@@H](O)[C@H](C)O3)[C@@H](C)C(=O)O[C@H](CC)[C@@](C)(O)[C@H](O)[C@@H](C)C(=O)[C@H](C)C[C@@]2(C)O)O[C@H](C)C[C@@H]1N(C)C,0.685 ± 0.3,0.691 ± 0.34,0.982 ± 0.061,1.17 ± 0.28,0.835 ± 0.0032,1.018 ± 0.0098,0.941 ± 0.052,0.816 ± 0.11,0.599 ± 0.4,0.961 ± 0.23,0.831 ± 0.037,–
C=CC1=C(C(=O)O)N2C(=O)C(NC(=O)C(=NO)c3csc(N)n3)C2SC1 (configuration not stated),0.393 ± 0.35,0.553 ± 0.15,1.19 ± 0.35,1.06 ± 0.12,0.8619 ± 0.0016,0.976 ± 0.068,0.917 ± 0.087,0.127 ± 0.04,0.596 ± 0.39,0.968 ± 0.27,0.768 ± 0.033,–
C/C(=C\C(=O)OCCCCCCCCC(=O)O)C[C@@H]1OC[C@H](C[C@@H]2O[C@H]2[C@@H](C)[C@H](C)O)[C@@H](O)[C@H]1O,0.849 ± 0.24,0.52 ± 0.098,0.897 ± 0.013,0.512 ± 0.72,0.807 ± 0.031,0.999 ± 0.045,1.06 ± 0.087,0.688 ± 0.19,0.607 ± 0.43,1.17 ± 0.52,0.935 ± 0.11,–
COc1ccc2c(c1OC)C(=O)OC2C1c2c(cc3c(c2OC)OCO3)CCN1C.Cl (configuration not stated),0.0862 ± 0.019,0.249 ± 0.016,1.11 ± 0.17,1.36 ± 0.47,0.947 ± 0.42,1.123 ± 0.0013,1.12 ± 0.066,0.417 ± 0.096,0.684 ± 0.53,0.967 ± 0.19,0.914 ± 0.045,–
Cc1nnc(SCC2=C(C(=O)[O-])N3C(=O)C(NC(=O)Cn4cnnn4)C3SC2)s1.[Na+] (configuration not stated),–,–,–,–,–,–,–,–,–,–,–,1.05 ± 0.11
